Screens as filed in PubChem BioAssay.
TRPV1 agonist: activates the human vanilloid receptor TRPV1; activation, % at 8.33 µM; Q8NER1; AID 540275; TRPV1-expressing cells, Fluo-8 calcium influx, agonist mode; 0.19% of 320,000 active; in the data active = activation above about 80%; inconclusive = between about 30% and that limit; note: 0% is about no effect
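Fluo-8 calcium influx in TRPV1-expressing cells, kinetic read (ex 480/em 520 nm). Compound added and read 3 min for agonist activity, followed by capsaicin at EC20 final and 2 min further read for enhancement.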
uPA generation: inhibitors of cell surface uPA generation. cell surface uPA generation assay, qHTS. Potency, µM (highest dose often 38.3 µM), inactives show at the highest dose activity change, negative = inhibition, usual class: inhibitors. 0.31% of 330,000 active. AID 540303; active = well fitted inhibition curve with a large enough effect; inconclusive = small, poorly fitted or top-dose-only effect; inactive = no such curve, though single readings can be large or run the other way; tested in mouse RAW 264.7 cells; note: potency is the fitted concentration of half-maximal effect; % is set by controls: 0 for no effect and ±100 for the full control effect; nearly all actives have a fitted effect of over 55% in size
TRPV1 PAM: human TRPV1 potentiation | 0.02% of 320,000 active | potentiation, % at 8.33 µM | AID 540277 | TRPV1-expressing cells, Fluo-8 calcium influx, capsaicin EC20 potentiation | Q8NER1; in the data active = potentiation above about 80%; inconclusive = between about 30% and that limit; note: 0% is about no effect
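Cells expressing TRPV1 were dye-loaded with Fluo-8 and read kinetically: 10 s baseline, 3 min after compound (agonist portion), then 2 min after EC20 capsaicin (allosteric enhancer portion). Calcium-bound dye fluorescence at 480/520 nm.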
RORg inh: inhibitors of mouse ROR gamma transcriptional activity. Drosophila S2 Gal4-RORgamma UAS-luciferase reporter, 20 h. Potency, µM (highest dose often 53.6 µM), without a hit: at the top dose activity change, negative = inhibition, actives largely listed as inhibitors. 5.4% of 310,000 active. AID 2551; note: potency is the fitted concentration of half-maximal effect; % is set by controls: 0 for no effect and ±100 for the full control effect; nearly all actives have a fitted effect of over 60% in size
Target sequence (P51450 whole entry, looked up, the tested form may be a part): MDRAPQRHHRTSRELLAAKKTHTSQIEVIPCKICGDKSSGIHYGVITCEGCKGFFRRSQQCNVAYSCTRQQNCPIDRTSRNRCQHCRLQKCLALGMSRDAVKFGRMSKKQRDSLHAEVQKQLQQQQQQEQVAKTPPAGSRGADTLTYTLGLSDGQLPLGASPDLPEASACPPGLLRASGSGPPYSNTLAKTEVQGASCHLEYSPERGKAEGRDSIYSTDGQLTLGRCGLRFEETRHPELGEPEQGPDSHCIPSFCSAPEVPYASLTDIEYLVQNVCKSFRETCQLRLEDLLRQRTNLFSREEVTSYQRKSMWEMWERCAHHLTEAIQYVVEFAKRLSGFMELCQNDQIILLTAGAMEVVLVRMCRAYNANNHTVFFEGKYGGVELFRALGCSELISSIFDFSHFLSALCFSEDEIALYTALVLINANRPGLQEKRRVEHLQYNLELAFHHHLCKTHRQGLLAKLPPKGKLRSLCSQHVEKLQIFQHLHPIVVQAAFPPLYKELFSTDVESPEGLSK
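Luciferase reporter read in Schneider cells carrying Gal4-RORγ (mouse) and UAS-Photinus luciferase; cells given compound 1 h before 700 uM copper sulfate induction, then incubated 20 h at ambient temperature.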
VP16 counter: inhibits Gal4-VP16 luciferase reporter, ROR gamma counter-screen. Drosophila S2 Gal4-VP16 UAS-luciferase, luminescence, 20 h. Potency, µM (top dose mostly 53.6 µM), for inactives: top-dose activity, negative = inhibition, most hits filed as inhibitors. 3.5% of 310,000 active. AID 2546;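 note: Gal4-VP16 expression switched on by copper sulfate through the metallothionein promoter; potency is the fitted concentration of half-maximal effect; % is set by controls: 0 for no effect and ±100 for the full control effect; nearly all actives have a fitted effect of over 50% in size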
* hit, by the source's call; u = inconclusive; x = no result shown. An excerpt weighted towards active compounds, which were near 5.8% of everything screened. Unless noted, calls come from the whole dose curve; as a rule, active = well fitted curve in the direction sought with a large enough effect; inconclusive = small, poorly fitted or top-dose-only effect, or another doubt; inactive = no such curve, though single readings can be large; an effect the other way counts as inactive or inconclusive.

SMILES	TRPV1 agonist	uPA generation	TRPV1 PAM	RORg inh	VP16 counter
Cc1c(Cl)cccc1NC(=O)C(=O)NNC(=O)c1ccccc1F	6	0%	-2	14µM*	u
COc1ncc2nc(-c3ccccc3)c(=O)n(C3CC3)c2n1	x	x	x	11%	-3%
C1=C(CCNc2ncnc3c2[nH]c2ccccc23)CCCC1	80*	-11%	-29	7.9µM*	0.71µM*
O=c1c2ccc(Cl)cc2[nH]c(=S)n1CCC1=CCCCC1	11	-12%	u	1.3µM*	2.5µM*
COC(=O)/C(=C1/OC(=O)C(c2ccccc2)=C1O)c1ccccc1	x	x	x	19%	1%
COc1ccc(N(C)S(=O)(=O)c2cccc(C(=O)NC3=NCCS3)c2)cc1	1	5%	4	6.3µM*	u
COc1ccccc1-c1nc2cc(Cl)ccc2c(=O)n1O	-1	-2%	15	u	2.5µM*
Cc1cccc(NC(=O)c2ccc3c(c2)OCCO3)c1	-2	-16%	-8	u	u
Fc1ccc(NC(=S)N2CCn3cccc3C2c2cccnc2)cc1 (stereo not drawn)	17	-2%	-14	9%	3%
O=C(c1cccs1)c1ccc(-c2cccs2)s1	1	-9%	-9	-23%	13µM*
COc1ccc(NC(=O)NCc2ccccn2)cc1OC	2	5%	0	-41%	4%
O=C(COc1ccc2c(-c3ccccc3)cc(=O)oc2c1)NC1CCS(=O)(=O)C1 (stereo not drawn)	-1	12%	10	x	x
O=[N+]([O-])c1ccc(NC(c2ccccc2)c2ccc3cccnc3c2O)cc1 (stereo not drawn)	x	-10%	x	x	x
CCc1ccc(NC(=S)NCc2cccnc2)cc1	x	-2%	x	-9%	17%
Nc1c(S(=O)(=O)c2ccccc2)c2nc3ccccc3nc2n1/N=C/c1ccco1	-2	x	13	-35%	-24%
CC/C=C/C#N	x	x	x	27%	-13%
C=CCSc1n[nH]c2nc3c(c(=O)n12)C1(CCCC1)Cc1ccccc1-3	1	2%	9	5.6µM*	11µM*
COc1ccccc1CNc1cc(-c2ccccc2C)ncn1	x	x	x	-2%	-3%
Cc1cccc(NC(=O)CCCN2C(=S)NC(C)(C)CC2C)c1C (stereo not drawn)	1	1%	-8	11µM*	-24%
CNC(=O)c1csc(-c2ccc(Cl)cc2)n1	84*	0%	-21	u	1%
CCOC(=O)/C(O)=C(\C#N)c1nc2ccccc2[nH]1	2	3%	1	u	-6%
Cc1ccc(/C=N/Nc2nnc(Cl)c3ccccc23)cc1	1	-16%	2	3.2µM*	13µM*
N#C/C(=C/c1ccc(C(=O)O)cc1)C(=O)Nc1ccccc1	3	6%	3	-18%	-1%
CCCn1c(N)c(N(CCOC)C(=O)c2cc3c(s2)CCCCC3)c(=O)[nH]c1=O	0	1%	10	11%	-2%
CC(=O)N1c2ccccc2C2(O)N=C(C)SC12 (stereo not drawn)	-4	11%	-3	7.9µM*	4.5µM*
SMILES	TRPV1 agonist	uPA generation	TRPV1 PAM	RORg inh	VP16 counter
COc1ccc(/C=N/NC(=O)c2ccoc2C)cc1COc1ccc(Cl)cc1	-4	-8%	-19	7.1µM*	13µM*
Cc1c(Cl)cccc1NC(=S)NCc1ccccc1	x	-4%	x	x	x
CCOC(=O)c1sc(NC(=O)c2sccc2C)cc1C	u	-7%	7	u	-5%
Clc1ccccc1-c1nc(N/N=C/c2cccnc2)c2ccccc2n1	u	-5%	-26	u	-5%
COC(=O)C1=C(CN2CCCc3ccccc32)NC(=O)NC1c1ccc(F)cc1 (stereo not drawn)	-2	-15%	-4	1.4µM*	u
O=CN/C=C/c1cc(O)ccc1O	-4	u	-9	11µM*	16µM*
Cc1ccc(/C=C2\SC(=S)N(CCCC(=O)Nc3cccnc3)C2=O)cc1	-2	-6%	-4	6.3µM*	2.2µM*
Cc1ccc(N2CC(NC(=O)N3CCN(C(=O)c4ccco4)CC3)CC2=O)cc1 (stereo not drawn)	-3	5%	-1	x	x
CCNc1ncc2nc(-c3ccccc3)c(=O)n(C[C@H]3CCCO3)c2n1	x	x	x	0%	0%
CCc1cc(C(=O)NNC(=O)CCl)sc1C	3	u	4	10µM*	17%
CCC(=O)OC1(C(=O)CCl)[C@@H](C)C[C@H]2[C@@H]3CCC4=CC(=O)C=C[C@]4(C)[C@@]3(F)[C@@H](O)C[C@@]21C (stereo partly drawn)	1	10%	2	x	x
COc1ccc(Cl)cc1NC(=S)N(CCCN1CCOCC1)Cc1cn(C)c2ccccc12	5	-5%	4	13µM*	u
O=C(NNc1nc(=O)c2cccnc2s1)c1ccccc1O	2	-6%	14	0.05µM*	-90%
CC(C)(C)Cn1nc(-c2ccc(Cl)cc2)c2c(N)ncnc21	x	x	x	6%	1%
COc1ccc(S(=O)(=O)NCCOc2cccc3cccnc23)cc1OC	2	1%	9	-3%	-2%
CCCC1O[C@@H]2CC3C4CCC5=CC(=O)C=C[C@]5(C)C4C(OC(C)=O)C[C@]3(C)[C@]2(C(=O)COC(C)=O)O1 (stereo partly drawn)	8	2%	-6	u	-8%
S=c1[nH]cc(-c2ccc(Cl)cc2)n1Cc1ccccc1	-1	1%	-1	2.5µM*	2.8µM*
S=C(NC1CCCCCC1)NC1CCCC1	30	4%	-5	1.6µM*	10µM*
N#C/C(=N\Nc1ccc([N+](=O)[O-])cc1)C(N)=S	-1	-24%	19	u	13µM*
COC(=O)[C@@H]1C[C@H]1[C@@H](NC(=O)c1cccnc1)c1ccccc1	x	x	x	-1%	18%
COc1ccccc1CCC(=O)Oc1ccc(C#N)cc1OC	4	0%	8	u	11µM*
CN1C(=O)C(Cl)(Cl)C(=O)c2ccccc21	3	-17%	0	11µM*	u
COC(=O)C1=C(C)N(Cc2ccccc2)C(=S)N[C@H]1c1cccc(C(F)(F)F)c1	5	-26%	1	3.5µM*	10µM*
C=C(C)COc1ccc(-c2n[nH]c(C)c2-c2ccc(OC)cc2)c(O)c1	14	0%	-3	2.2µM*	u
Cc1ccc(-c2cc(-c3n[nH]c(=S)n3C)c3ccccc3n2)cc1	u	-5%	-2	1.3µM*	-14%
COc1ccc(NC(=O)C2CCN(S(=O)(=O)c3c(C)noc3/C=C/c3cccs3)CC2)cc1Cl	19	x	-19	x	x
CCOC(=O)c1sc(N/N=C/c2cccc(C)c2)nc1C	0	8%	8	7.9µM*	u
CC(=O)c1sc(Nc2nc3ccc(F)cc3s2)nc1C	1	-6%	5	3.2µM*	11µM*
